# Source: the supplement of paper PMC9694430
# How the values were obtained:
# Assay in all cases: thermal shift delta Tm vs DMSO control; higher = stronger stabilization (binding)
# Conditions in all cases: 12.5 µM; protein concentration 2 µM
# [1] = test system: LOC_OS01G01410-cb001
# In short: (§1)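 The melting temperature shift given here is a triplicate mean, measured against protein that received only DMSO. Melting temperatures came from Boltzmann fits of differential scanning fluorimetry data on E. coli-expressed, purified rice kinase domain constructs. Each 19.5 μl well contained 2 μM kinase, 100 mM potassium phosphate pH 7.5, 150 mM NaCl, 10% glycerol, 5 × SYPRO Orange and compound in DMSO. Plates were scanned from 25°C to 95°C at 0.05°C/s.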
# [2] = test system: LOC_OS01G02750-cb003
# In short: as §1
# [3] = test system: LOC_OS01G10900-cb004
# In short: as §1
# [4] = test system: LOC_OS01G13800-cb001
# In short: as §1
# [5] = test system: LOC_OS01G14860-cb001
# In short: as §1
# [6] = test system: LOC_OS01G21960-cb002
# In short: as §1
# [7] = test system: LOC_OS01G39600-cb002
# In short: as §1
# [8] = test system: LOC_OS01G48390-cb002
# In short: as §1
# [9] = test system: LOC_OS01G51400-cb002
# In short: as §1
# [10] = test system: T1, LOC_OS01G52050-cb004
# T1 sequence (whole entry): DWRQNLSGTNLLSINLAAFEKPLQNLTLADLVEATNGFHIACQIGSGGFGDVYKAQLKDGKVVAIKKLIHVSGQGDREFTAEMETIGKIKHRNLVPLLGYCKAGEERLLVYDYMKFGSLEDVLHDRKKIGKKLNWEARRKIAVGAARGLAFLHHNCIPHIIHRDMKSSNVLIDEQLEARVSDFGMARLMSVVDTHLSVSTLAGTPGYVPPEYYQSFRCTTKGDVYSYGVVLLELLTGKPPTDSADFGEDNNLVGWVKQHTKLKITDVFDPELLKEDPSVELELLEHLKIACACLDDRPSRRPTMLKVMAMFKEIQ
# In short: as §1
# [11] = test system: LOC_OS01G57100-cb003
# In short: as §1
# [12] = test system: LOC_OS01G60330-cb001
# In short: as §1
# [13] = test system: LOC_OS01G60700-cb002
# In short: as §1
# [14] = test system: LOC_OS01G63280-cb003
# In short: as §1
# [15] = test system: LOC_OS01G67340-cb003
# In short: as §1
# [16] = test system: LOC_OS01G70970-cb002
# In short: as §1
# [17] = test system: LOC_OS02G07810-cb001
# In short: as §1
# [18] = test system: LOC_OS02G08530-cb003
# In short: as §1
# [19] = test system: LOC_OS02G14120-cb001
# In short: as §1
# [20] = test system: LOC_OS02G17970-cb001
# In short: as §1
Compound,thermal shift delta Tm [1] [°C],thermal shift delta Tm [2] [°C],thermal shift delta Tm [3] [°C],thermal shift delta Tm [4] [°C],thermal shift delta Tm [5] [°C],thermal shift delta Tm [6] [°C],thermal shift delta Tm [7] [°C],thermal shift delta Tm [8] [°C],thermal shift delta Tm [9] [°C],thermal shift delta Tm [10] [°C],thermal shift delta Tm [11] [°C],thermal shift delta Tm [12] [°C],thermal shift delta Tm [13] [°C],thermal shift delta Tm [14] [°C],thermal shift delta Tm [15] [°C],thermal shift delta Tm [16] [°C],thermal shift delta Tm [17] [°C],thermal shift delta Tm [18] [°C],thermal shift delta Tm [19] [°C],thermal shift delta Tm [20] [°C]
C=CC(=O)Nc1ccc(CN2C(=O)N(c3cc(OC)cc(OC)c3)Cc3cnc(Nc4ccc(N5CCN(C)CC5)cc4)nc32)cc1,1.43,1.19,4.79,0.56,0.97,1.74,-0.73,4.57,0.02,0.08,3.1,0.63,2.43,0.9,0.61,1.17,1.48,1.77,2.28,1.39
C[C@H]1CNC(=O)c2cnn3ccc(nc23)N[C@H](C)c2cc(F)ccc2O1,-0.06,4.66,3.91,-0.18,0.3,1.05,0.15,1.46,0.22,4.57,0.38,-0.02,-0.09,2,1.17,0.74,-0.67,2.82,10.7,-0.27
Cn1cc(-c2ccc3c(c2)CCN3C(=O)Cc2cccc(C(F)(F)F)c2)c2c(N)ncnc21,1.18,3.93,2.83,-0.12,0.47,0.33,0.17,0.89,-0.22,2.35,1.46,-0.42,0.15,9.43,3.52,0.54,0.74,1.06,3.86,0.57
CC(=O)c1c(C)c2cnc(Nc3ccc(N4CCNCC4)cn3)nc2n(C2CCCC2)c1=O,0.65,0.74,0.47,-0.38,2.26,0.28,0.65,0.1,0,0.98,-0.7,1.73,0.15,-0.12,1.56,0.58,-0.42,1.29,4.13,0.68
Cc1ccc(Nc2nccc(N(C)c3ccc4c(C)n(C)nc4c3)n2)cc1S(N)(=O)=O,2.81,0.47,1.7,0.62,1.21,1.29,1.56,4.66,0.3,0.89,0.87,4.66,1.25,0.81,0.74,0.44,1.5,1.68,3.21,0.47
CCN(CC)CCNC(=O)c1c(C)[nH]c(/C=C2\C(=O)Nc3ccc(F)cc32)c1C [Sunitinib Malate],4.49,1.04,0.54,-0.1,1.29,2.13,2.58,2.08,0,7.04,0.44,9.27,0.27,0.02,2.37,7,-0.25,5.21,7.4,-0.05
CCOc1ccn(-c2ccc(F)cc2)c(=O)c1C(=O)Nc1ccc(Oc2ccnc(N)c2Cl)c(F)c1,0.18,1.95,0.48,0.21,3.61,0.65,-0.36,2.33,0.21,0.98,1.62,0.89,0.32,6.59,0.42,0.37,1.56,1.41,4.74,1.32
CN1CCC(COc2cnc(-c3cccc(Cn4nc(-c5cccc(C#N)c5)ccc4=O)c3)nc2)CC1,0.33,0.27,0.17,-0.5,0.03,0.05,0.63,0.2,0.24,0.04,0.71,0.27,0.62,-0.13,-0.02,0.15,0.34,0.12,0.1,0.24
O=C(/C=C/c1ccc2ccccc2n1)c1ccncc1,0.4,-1.2,1.49,0.45,1.08,2.15,-0.61,0.91,0.46,-0.48,1.22,1.35,0.05,1.12,0.62,0.59,0.02,2.02,2.08,1.05
N#CC1(c2ccc(NC(=O)c3cccnc3NCc3ccncc3)cc2)CCCC1 [Apatinib],1.1,0.48,0.27,0.11,0.52,0.5,0.01,0.55,0.33,0.12,1.62,0.33,0.74,5.6,0.6,0.01,1.02,0.96,0.6,-0.16
CNC(=O)c1ccccc1Sc1ccc2c(/C=C/c3ccccn3)n[nH]c2c1 [Axitinib],2,0.59,0.25,-0.18,0.29,0.14,1.08,0.12,0.04,0.17,0.01,1.21,1.17,0.65,-0.05,0.68,0.49,0.53,3.54,-0.24
OC(c1cc(-c2ccc(Cl)cc2)nc2ccccc12)C1CCCCN1 (stereo not given) [Vacquinol-1],0.1,1.71,0.31,1.34,0.11,1.18,-0.2,0.86,0.34,0.54,2.48,1.32,1.39,0.78,1.06,0.39,0.67,0.72,0.39,0.79
CN1c2ccccc2C(=O)Nc2cnc(Nc3ccc(N4CCC(O)CC4)cc3)nc21,0.94,1.24,3,-0.58,0.36,0.64,0.1,0.29,0.1,0.63,0.2,1.06,0.97,2.56,1.01,2.61,0.39,0.74,11.1,0.53
Cc1cc(Nc2cc(N3CCN(C)CC3)nc(/C=C/c3ccccc3)n2)n[nH]1,2.2,1.8,1.93,-0.23,2.99,2.75,2.83,2.45,0.24,3.7,0.41,9.2,0.77,0.17,0.51,3.04,0.72,2.41,7.14,-0.1
COc1nccnc1NS(=O)(=O)c1ccc(NC(=O)/C=C/c2ccc([N+](=O)[O-])s2)cc1 [Necrosulfonamide],1.29,0.21,2.42,1.27,0.78,0.24,-1.55,0.84,-0.04,0.81,-1.39,1.46,1.17,0.16,0.36,-0.61,1.4,0.83,-0.66,2.48
Cn1ncc(Cl)c1-c1cc(C(=O)N[C@H](CN)Cc2cccc(F)c2)sc1Cl,0.78,2.36,0.19,-0.25,0.67,0.59,-0.1,0.28,0.18,0.5,0.79,0.75,0.77,0.1,0.54,0.15,0.41,0.69,1.31,0.56
CC1Oc2cc(cnc2N)-c2c(nn(C)c2C#N)CN(C)C(=O)c2ccc(F)cc21 (stereo not given),0.52,1.64,0.21,-0.23,0.3,-0.18,-0.18,2.07,0.44,0.41,3.37,0.4,0.4,0.16,0.4,0.35,-0.27,2.75,6.77,0.31
Cc1csc(-c2nnc(Nc3ccc(Oc4ncccc4-c4ccnc(N)n4)cc3)c3ccccc23)c1,1.65,0.49,0.46,0.28,0.97,1.99,1.72,1.04,0.22,1.54,2.43,-0.58,0.56,14,0.96,0.74,1.36,4.38,3.75,1.17
C[S+]([O-])c1ccc(-c2nc(-c3ccc(F)cc3)c(-c3ccncc3)[nH]2)cc1 (stereo not given),1.61,-0.29,0.57,0.79,2.49,1.22,0.18,0.4,-0.08,0.5,1.65,1.11,1.91,1.11,-0.03,0.63,1.46,1.44,1.3,0.84
CS(=O)(=O)N1CCN(Cc2cc3nc(-c4cccc5[nH]ncc45)nc(N4CCOCC4)c3s2)CC1 [Pictilisib (GDC-0941)],1.2,0.47,0.85,0.43,1.21,0.24,0.57,2.14,-0.08,-0.11,0.25,2.44,0.85,-0.25,-0.42,0.62,0.7,1.22,0.32,0.17
CCCCNc1ncc(-c2ccc(CN3CCOCC3)cn2)c(NC2CCC(O)CC2)n1 (stereo not given),3.51,2.08,0.31,-0.02,1.13,1.41,0.62,1.38,0.2,2.9,-0.33,8.95,0,-0.12,1.86,5.72,0.1,1.9,5.78,0.44
NC(=O)c1ccc(N(C(N)=O)c2c(F)cccc2F)nc1-c1ccc(F)cc1F,0.34,0.53,0.19,-0.47,-0.12,0.57,-1.78,0.07,0.14,-0.21,-0.23,-0.16,0.91,-0.21,-0.08,0.4,0.66,0.7,-0.49,0.09
Cc1c(C(=O)N2CCOc3ccc(-c4ccc(N)nc4)cc3C2)ccc(S(C)(=O)=O)c1F,0.69,0.8,0.01,0.06,0.22,0.19,-0.01,0.13,0.26,0.52,-0.07,0.34,0.98,0.62,0.21,0.48,-0.03,0.91,0.74,0.12
COc1ccc(-c2nc(N3CCOCC3)c3sc(CN(C)c4ncc(C(=O)NO)cn4)cc3n2)cn1,0.62,1.67,0.67,0.23,0.42,0.88,0.28,0.53,0.43,-0.17,2.79,1.04,0.58,0.34,0.21,0.21,1.31,0.97,0.54,0.14
Cc1cc(Nc2cc(Cl)nc(Oc3ccc([N+](=O)[O-])cc3)n2)n[nH]1 [Autophinib],2.53,3.49,2.92,-0.1,7.77,1.42,1.82,4.13,0.51,5.57,1.52,0.66,-0.44,0.94,0.51,1.07,-0.12,0.84,0.42,0.46
